High-throughput results deposited in PubChem by National Center for Advancing Translational Sciences (NCATS).
Only some compounds are listed: those with a hit (about 11% of all), similar ones and a draw of the others.
HEK cytotox: HEK 293 cell cytotoxicity | Potency, µM (doses to about 115 µM), for the others: at the highest dose activity change, negative = cytotoxicity, usual class: inhibitors | HEK 293 viability, ATP luminescence (CellTiter-Glo), 48-72 h | actives 6.6% (n = 94,000) | AID 1345083; note: nearly all actives have a fitted effect of over 60% in size
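qHTS cytotoxicity; HEK 293, 250 cells/well; compound pinned; 48 or 72 hr, 37 degree Celsius, 5% CO2, 95% humidity; CellTiter-Glo, 10 min RT; luminescence (ATP).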
3T3 cytotox: NIH 3T3 cell cytotoxicity; NIH 3T3 viability, CellTiter-Glo ATP luminescence, 48-72 h; Potency, µM (titrated, usually from 96.7 µM), inactives show top-dose activity change, negative = cytotoxicity, usual class: inhibitors; actives 4.3% (n = 94,000); AID 1345082; note: nearly all actives have a fitted effect of over 55% in size
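Cytotoxicity was measured by CellTiter-Glo ATP luminescence after 48 or 72 h compound exposure at 37 °C. Mouse NIH 3T3 fibroblasts were seeded at 400 cells/well and dosed by 23 nL pin transfer.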
Luciferase inh: Photinus pyralis luciferase inhibition; purified P. pyralis luciferase, luminescence, biochemical; Potency, µM (top dose mostly 115 µM), actives largely listed as inhibitors; P08659; actives 2.5% (n = 76,000); AID 1347043; note: nearly all actives have a fitted effect of over 65% in size
Target sequence (P08659 whole entry, looked up): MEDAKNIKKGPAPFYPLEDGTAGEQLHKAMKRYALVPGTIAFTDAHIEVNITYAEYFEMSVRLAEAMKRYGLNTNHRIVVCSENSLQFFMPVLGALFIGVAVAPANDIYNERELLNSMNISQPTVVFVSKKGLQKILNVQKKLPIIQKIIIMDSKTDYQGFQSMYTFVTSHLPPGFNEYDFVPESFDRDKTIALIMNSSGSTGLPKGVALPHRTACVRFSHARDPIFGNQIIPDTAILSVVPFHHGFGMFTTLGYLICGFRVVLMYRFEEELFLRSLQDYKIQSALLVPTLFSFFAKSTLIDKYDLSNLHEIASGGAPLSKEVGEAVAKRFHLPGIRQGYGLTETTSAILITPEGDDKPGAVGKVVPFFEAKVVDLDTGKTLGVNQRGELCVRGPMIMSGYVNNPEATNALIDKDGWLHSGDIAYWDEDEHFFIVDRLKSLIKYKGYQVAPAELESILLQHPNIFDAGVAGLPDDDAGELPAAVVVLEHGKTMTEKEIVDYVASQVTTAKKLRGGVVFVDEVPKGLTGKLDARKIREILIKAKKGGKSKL
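Cell-free enzyme assay, 10nM P. pyralis luciferase, luciferin and ATP each at 10uM. Inhibition profiled over a 6-point titration, read as luminescence.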
hNpr1 antagonist: human Npr1 receptor antagonism; HEK293 hNpr1 GloSensor cGMP, ANP-stimulated luminescence; Potency, µM (top dose mostly 46.3 µM), for the others: at the highest dose activity change, negative = inhibition, usual class: inhibitors; actives 1.6% (n = 76,000); calls by dose curve; note: nearly all actives have a fitted effect of over 60% in size
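HEK293 cells stably expressing human Npr1 and cGMP GloSensor pGS-40F, loaded 2 h with 2% GloSensor reagent, given compound 30 min at room temperature. Luminescence read before and 20 min after 0.1 nM hNppA.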
* = called active by the depositor; i = inactive; ? = inconclusive; nt = no result given; ! = not active in a repeat; [ ] = another dose, or the depositor's remark. Unless noted, calls come from the whole dose curve; as a rule, active = well fitted curve in the direction sought with a large enough effect; inconclusive = small, poorly fitted or top-dose-only effect, or another doubt; inactive = no such curve, though single readings can be large; an effect the other way counts as inactive or inconclusive. % is set by controls: 0 for no effect and ±100 for the full control effect; potency is the fitted concentration of half-maximal effect.

SMILES	HEK cytotox	3T3 cytotox	Luciferase inh	hNpr1 antagonist
COCCn1ccc2c(C3=CCOCC3)nc(-c3cccc(NC(C)=O)c3)cc21	?	?	i	-4.9%[70.6 µM]
c1cc(CN2CCNc3cc(-c4ccsc4)ncc3C2)ccn1	?	-12.0%[138 µM]	?	3.5%[70.6 µM]
Cc1cc2cc(-c3c(C)noc3C)nc(N(C)CCN(C)C)c2o1	100µM*	?	i	3.9%[70.6 µM]
COCC1CN(C)CC12CCN(C(=O)Cc1cccc(Cl)c1)CC2 (stereo not given)	35.5µM*	?	i	-14.6%
Cc1ccc(-c2cccc(CN3CCCC3C(=O)NCc3cccc(F)c3)c2)cc1Cl (stereo not given)	44.7µM*	?	nt	nt
Cc1cc(C)cc(NC(=O)C2CCN(C(=O)c3ncn4c3COC(c3ccc(F)cc3)C4)CC2)c1 (stereo not given)	4.6%	1.1%	?	-2.8%
COC(=O)CC1C(=O)NCCN1C(=O)c1ccc2nc(C3CCCCC3)oc2c1 (stereo not given)	3.1%	-7.5%	i	21.1%
CCc1cc(=O)n(CC(=O)Nc2cc(OC)c(OC)c(OC)c2)c(-c2ccccc2)n1	44.7µM*	?	i	?
C[C@@H]1CN(c2ccc3nnc(-c4ccccn4)n3n2)C[C@H](C)O1	?	79.4µM*	i	0.8%[70.6 µM]
Cc1ccc(C2Cn3nnc(C(=O)N4CCC(C(=O)NCc5cccc(F)c5)CC4)c3CO2)cc1 (stereo not given)	-1.8%	-15.6%	35.5µM*	-2.0%
COc1cccc(CN2Cc3nc(-c4ccc(F)cc4)ccc3OCC2=O)c1	?	79.4µM*	i	-22.3%[70.6 µM]
COCC1CN(C2CCC2)CC12CCN(C(=O)c1ccccc1Cl)CC2 (stereo not given)	79.4µM*	?	i	-1.6%
CSc1ccc(-c2cccc(CN3CCC(NC(=O)c4c(C)noc4C)CC3)c2)cc1	?	-22.8%	nt	nt
Clc1cnccc1CN1CCNc2cc(-c3ccccc3)ncc2C1	?	?	28.2µM*	-16.1%[70.6 µM]
COc1ccc(CNC(=O)C2CCCN(c3nccc(Nc4ccc(OC)cc4)n3)C2)cc1 (stereo not given)	28.2µM*	?	nt	nt
O=C(Cc1c[nH]c2ncc(-c3ccccc3)cc12)Nc1ccc(Cl)cc1	?	?	i	?
Cc1cccc(=O)n1CCC(=O)N1CCCn2nc(CO)cc2C1	i	-5.7%	i	0.0%
COc1cc(NC(=O)c2cc3c(N4CCCC4)nc(C)cn3n2)cc(OC)c1OC	44.7µM*	?	i	0.4%
O=C(NC1CCCN(c2ccc3nnc(C4CC4)n3n2)C1)C1CC1 (stereo not given)	-4.7%	0.5%	nt	nt
CCCc1cc(C(=O)N2CC[C@@H]3[C@@H](CCC(=O)N3CC(C)C)C2)ccn1	-1.3%	?	i	0.0%
CCc1nc2c(c(-c3ccc(Cl)cc3)n1)CN(Cc1cccc(OC)c1)CC2	?	12.6µM*	i	7.0%
C=CCN(C)C(=O)[C@@H]1Cc2cn(Cc3cc(C)on3)c3cccc(c23)[C@H](CC(C)C)N1	70.8µM*	70.8µM*	i	2.0%[70.6 µM]
Cc1nc2cccnc2n1CC1CCCN(S(=O)(=O)Cc2ccc(Cl)cc2)C1 (stereo not given)	31.6µM*	?	i	?
CC(C)NC(=O)C[C@@H]1CCNC[C@@H]1Cc1cc(-c2ccc(C(C)(C)C)cc2)on1	39.8µM*	35.5µM*	i	3.7%[70.6 µM]
COc1ccc(C(=O)Nc2nc3c(s2)C[C@@H]2[C@](C)(CO)[C@H](O)CC[C@@]2(C)[C@@H]3CC(=O)N2CCOCC2)cc1	-14.4%	-14.0%	i	-4.9%
SMILES	HEK cytotox	3T3 cytotox	Luciferase inh	hNpr1 antagonist
COc1ccc(CNC(=O)C[C@@H]2CCNC[C@@H]2Cc2cc(-c3ccc(OC)cc3)on2)cc1	39.8µM*	?	i	-12.9%
O=C(Cc1cccc(Cl)c1)N1CCCN(c2ccc3nnc(-c4ccccc4)n3n2)CC1	-19.8%	?	nt	nt
COc1ccccc1-c1noc(-c2nc(-c3ccc4c(c3)OCO4)no2)n1	-6.5%	-11.2%	i	1.7%
COc1cc(OC)c(OC)cc1CN1C[C@@H]2C(=O)N(C)C(=O)[C@@H]2C1	-8.6%	-15.6%	i	0.4%
Cc1ccc(-c2cccc(CN3CCCC3C(=O)NCc3ccc(F)cc3F)c2)cc1Cl (stereo not given)	44.7µM*	?	nt	nt
Cc1cccc2c1nc1n2[C@@H](CNCc2nc3ccccc3n2C)COC1	?	100µM*	i	?
